Bioassay records (PubChem)
TRb-SRC2 inh – inhibitors of human thyroid hormone receptor beta-SRC2 interaction; TRbeta-SRC2 peptide binding, fluorescence polarization; receptor liganded with 1 µM T3; Potency, µM (titrated, usually from 106 µM), inactives show top-dose activity change, negative = inhibition, usual class: inhibitors; P10828; actives 0.065% (n = 280,000);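 note: plate controls were bound peptide for no effect and peptide without receptor for full effect; nearly all actives have a fitted effect of over 50% in size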
Target sequence (P10828 whole entry, looked up): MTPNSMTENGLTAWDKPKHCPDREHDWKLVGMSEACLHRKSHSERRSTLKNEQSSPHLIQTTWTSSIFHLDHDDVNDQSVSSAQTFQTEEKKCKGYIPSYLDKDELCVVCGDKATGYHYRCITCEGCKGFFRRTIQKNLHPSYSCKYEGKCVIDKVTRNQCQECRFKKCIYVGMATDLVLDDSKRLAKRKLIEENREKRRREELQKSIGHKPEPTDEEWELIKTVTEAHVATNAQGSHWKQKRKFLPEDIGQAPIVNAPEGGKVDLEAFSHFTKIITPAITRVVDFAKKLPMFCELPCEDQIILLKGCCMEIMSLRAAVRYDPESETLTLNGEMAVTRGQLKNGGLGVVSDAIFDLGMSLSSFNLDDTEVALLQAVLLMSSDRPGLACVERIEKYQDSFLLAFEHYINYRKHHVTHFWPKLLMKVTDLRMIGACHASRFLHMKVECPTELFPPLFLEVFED
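Each compound concentration gave % activity, normalized to unbound and bound Texas Red SRC2 controls, from polarization read after 5 hr ambient incubation with T3-loaded human TRb LBD.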
TR SRC2 fluor cs – counter-screen for TRb-SRC2 inhibitors: fluorescence interference; TRb/SRC2 Texas Red total fluorescence interference; Potency, µM (top dose mostly 106 µM), for inactives: top-dose fluorescence change, negative = quenching; actives 0.29% (n = 280,000); AID 1479; active = well fitted curve in either direction with a large enough effect; inconclusive = small, poorly fitted or top-dose-only effect
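Human TRβ ligand-binding domain (0.6 uM) and Texas Red SRC2 peptide (20 nM) in Tris buffer with 1 uM T3 and 5% DMSO were incubated with pinned compound for 5 hr at ambient temperature. Total fluorescence was computed as S + 2P (555/632 nm).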
Tau fibril ThT – blocks human tau fibril formation measured by thioflavin T; P10636; recombinant tau K18 P301L, heparin-induced fibrillization, ThT fluorescence; Potency, µM (top dose mostly 57.4 µM), without a hit: top-dose activity, negative = inhibition, usual class: inhibitors; actives 2.1% (n = 270,000); note: nearly all actives have a fitted effect of over 55% in size
Target sequence (P10636 561-689 P618L limits assumed): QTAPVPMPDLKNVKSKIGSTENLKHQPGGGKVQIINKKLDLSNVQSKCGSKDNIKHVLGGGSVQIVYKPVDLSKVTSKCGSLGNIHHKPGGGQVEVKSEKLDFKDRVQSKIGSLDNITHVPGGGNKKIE
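K18 P301L tau (15 uM + 0.24 uM Alexa 594-tagged), heparin 20 uM, NaOAc pH 7, 6 h 37 C; ThT 30 uM, 1 h RT, ex 450/em 510 nm.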
Tau fibril FP – tau fibrillization inhibition (FP); K18 P301L tau heparin fibrillization, Alexa594 FP, 6 h; AID 1468; Potency, µM (top dose mostly 57.7 µM), for inactives: at the highest dose activity, negative = inhibition, usual class: inhibitors; P10636; actives 0.39% (n = 280,000); note: nearly all actives have a fitted effect of over 55% in size
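Compound effects on tau fibrillization are measured by Alexa 594 fluorescence polarization (ex 555, em 632 nm). K18 P301L tau is used at 15 uM with 0.24 uM labeled tracer, and 20 uM heparin induces aggregation over 6 hr at 37 C.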
Tau fluor cs – counter-screen for tau fibril formation inhibitors; tau K18 P301L Alexa594 fluorescence, heparin fibrillization; Potency, µM (top dose mostly 57.7 µM), for inactives: at the top dose activity change, negative = decrease; actives 0.93% (n = 280,000); AID 1463; note: nearly all actives have a fitted effect of over 55% in size
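Human tau K18 P301L (15 uM unlabeled, 0.24 uM Alexa 594-labeled) in 100 mM sodium acetate pH 7 with 20 uM heparin, 6 hr at 37 C. ThT 30 uM added, 1 hr ambient; Alexa 594 FP and total fluorescence read at 555/632 nm.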
* hit, by the source's call; ? = inconclusive; / = no result shown; [ ] = dose if it differs, or a comment. In the library only some 3% were active in any assay of this set; here they are far more common. Unless noted, calls come from the whole dose curve; as a rule, active = well fitted curve in the direction sought with a large enough effect; inconclusive = small, poorly fitted or top-dose-only effect, or another doubt; inactive = no such curve, though single readings can be large; an effect the other way counts as inactive or inconclusive. Unless noted, % is set by controls: 0 for no effect and ±100 for the full control effect; potency is the fitted concentration of half-maximal effect.

SMILES | TRb-SRC2 inh | TR SRC2 fluor cs | Tau fibril ThT | Tau fibril FP | Tau fluor cs
CCCCNc1cc(N2CCN(C3CCCCC3)CC2)c2noc3c2c1C(=O)c1ccccc1-3 | -3% | 2% | 16µM* | 7% | ?
COc1cc(NC(=O)c2ccc(C)c(Cl)c2)ccc1NC(=O)c1cc2ccccc2o1 | 10% | -4% | -24% | -6% | -15%
Cc1nn(-c2ccccc2)c(N)c1C1(O)C(=O)N(C(C)C)c2ccccc21 (stereo unspecified) | -2% | 2% | -12% | -7% | -13%
COc1ccc(/C=C/C(=O)c2ccoc2)cc1 | -4% | -3% | ? | 17% | 3%
Cc1ccccc1S(=O)(=O)NC1OC(=O)C(Cl)=C1Cl (stereo unspecified) | -10% | -1% | 28µM* | 28µM* | -22%
COc1ccccc1Oc1ccc(N/C=C/C(=O)c2ccco2)cc1 | 1% | -2% | ? | 8% | ?
O=c1c(O)c(-c2ccc(O)cc2)oc2cc(O)cc(O)c12 | 7% | -10% | 13µM* | 8% | ?
COCCNC(=O)Cn1c(=O)c2cccn2c2ccc(F)cc21 | 0% | -11% | -8% | -6% | -17%
COc1ccc(CCC(=O)NCc2ccc3c(c2)CCN3C(=O)c2cccc(C)c2)cc1 | -7% | 0% | -16% | 6% | -15%
O=C1C(Cl)=C(Nc2ccccc2O)C(=O)N1c1ccccc1 | -2% | -3% | 14µM* | ? | ?
COC(=O)C1=C[C@@H](C(=O)OC)[C@@H]2C3=C(C(=O)[C@]2(C)NC(=O)c2ccccc2)[C@H](C)[C@@H]2C(=O)NC(=O)[C@@H]2[C@@H]3C1 | -5% | 0% | / | / | /
O=C(O)c1ccc2c(c1)C(=O)/C(=C/c1ccccc1)C2=O | 2% | -14% | ? | 0% | -17%
Cc1ccc(S(=O)(=O)N2CCCCC2)cc1NC(=O)Cc1c[nH]c2ccccc12 | 1% | 0% | -8% | 7% | ?
O=S(=O)(NCc1ccc(F)cc1)c1ccc2[nH]c3c(c2c1)CCCCC3 | 2% | -4% | -1% | -5% | 16µM*[quencher]
Oc1ccc(N=Nc2ccc3c(c2)OCCO3)c(O)c1 | 9% | -3% | 3.2µM* | 5% | ?
Cc1ccc(Cn2c(CN3CCC(C(=O)NCc4ccccc4C)CC3)cc3ccccc32)cc1 | 7% | -5% | -18% | -5% | -17%
O=[N+]([O-])c1ccc(N=NNc2ccccc2)cc1 | 4% | 0% | 8.9µM* | 2% | 14µM*[quencher]
Cc1ccc(C)c2[nH]c(=O)c(C(c3nnnn3Cc3ccco3)N3CCc4ccccc4C3)cc12 (stereo unspecified) | ? | -2% | 32µM* | ? | -18%
COc1ccc(C(=O)NCC(c2ccc(N(C)C)cc2)N2CCc3ccccc32)cc1 (stereo unspecified) | -4% | -2% | 16µM* | ? | ?
Cc1nc2cc(-c3ccsc3-n3c(C)ccc3C)[nH]n2c(=O)c1Cl | 19% | 45µM*[quencher] | 14µM* | ? | ?
COc1cc(Nc2nc(SCc3ccccc3Cl)nc3ccccc23)cc(OC)c1 | 3% | -23% | ? | 11µM* | ?
Cc1c(Cl)cccc1NC(=S)N=Nc1c(O)n(CN2CCOCC2)c2ccccc12 | 0% | 1% | ? | -14% | 18µM*[quencher]
CCOc1ccc(NC(=O)c2c(NCc3ccc(C)o3)sc3c2CCCCC3)cc1 | -1% | -2% | 22µM* | ? | -23%
CC(C)(C)NC(=O)C(c1ccc(I)cc1)N(CCN1CCOCC1)C(=O)CCCNC(=O)c1ccccc1 (stereo unspecified) | 6% | -1% | 2% | 3% | -3%
c1ccc2cc3ccccc3cc2c1 | -2%[201 µM] | -5%[201 µM] | / | / | /
SMILES | TRb-SRC2 inh | TR SRC2 fluor cs | Tau fibril ThT | Tau fibril FP | Tau fluor cs
O=C(Nc1ccc(Br)cc1)N1CCC(CN2CCCC2)CC1 | ? | 45µM*[quencher] | 1% | -4% | 5%
CCCSc1ncc(Cl)c(C(=O)N(Cc2cccc(Cl)c2)C2CCS(=O)(=O)C2)n1 (stereo unspecified) | -1% | 9% | -4% | 3% | -13%
Cc1ccc(NC(=O)C(=O)NCCc2csc3nc(-c4ccccc4C)nn23)cc1Cl | 0% | -16% | 3% | -5% | -5%
C/C(CCN1CCCc2nc(C)c(C)cc21)=N\O[C@@H](C)c1cn([C@@H]2COC[C@@H]2O)nn1 | 1%[11.2 µM] | -16%[11.2 µM] | 2%[11.5 µM] | -7%[11.6 µM] | -2%[11.6 µM]
COc1cc(C(c2c(C)[nH][nH]c2=O)c2c(C)[nH][nH]c2=O)ccc1OC(=O)c1ccccc1F | -4% | -1% | ? | 3% | -28%
O=C1/C(=C/c2ccc(O)cc2)SC(=S)N1CC1CCCO1 (stereo unspecified) | -11% | -2% | 10µM* | ? | 13µM*[quencher]
Cc1cccc(NC(=O)c2ccc(N3CCOCC3)c([N+](=O)[O-])c2)n1 | -5% | -4% | ? | -4% | -4%
Cc1ccc(/C=C2/NC(=O)N(c3ccccc3)C2=O)o1 | -6% | 1% | 25µM* | ? | -19%
O=C(CSc1nc2ccccc2[nH]1)N=Nc1c(O)[nH]c2ccccc12 | -17% | -3% | 14µM* | -13% | ?
CCN1/C(=C/c2ccc3cc(C)ccc3[n+]2CC)Sc2cc(C)ccc21 | 5% | -1% | 14µM* | ? | ?
Cc1cc(-c2ccc(C)c(S(=O)(=O)N3CCCC(C)C3)c2)on1 (stereo unspecified) | 1% | 1% | -15% | 3% | ?
CC(Cc1ccc(O)c(O)c1)(NN)C(=O)O (stereo unspecified) | 2% | -10% | 14µM* | ? | -24%
COc1cccc(-c2nc(SCC(=O)Nc3ccc4c(c3)OCCO4)c(-c3ccc(C)cc3)[nH]2)c1 | -2% | -3% | ? | ? | 5µM*[quencher]
Cc1ccc(-c2nc(SCC(=O)Nc3cc(S(=O)(=O)N4CCCCC4)ccc3Cl)n[nH]2)cc1 | 4% | -2% | 1% | 22µM* | ?
O=C(Nc1ccc2[nH]c(=S)sc2c1)c1ccccc1 | 0% | -2% | -16% | 3% | -12%
CCCCCn1c(NC(=O)c2ccco2)c(S(=O)(=O)c2ccc(C)cc2)c2nc3ccccc3nc21 | -2% | 1% | ? | -9% | ?
CCN1C(=O)[C@@H]2[C@H]3C(=CC[C@H]2C1=O)C(=O)[C@H]1OC1[C@H]3O (stereo partly specified) | 2%[11.2 µM] | -4%[11.2 µM] | 4µM* | ? | -26%[11.6 µM]
CCNC(=S)N/N=C1\C(=O)c2cccc3cccc1c23 | -14% | 0% | ? | 8% | -21%
C=CCOc1ccc(/C=C/C(C)=N\O)cc1 | 5% | 0% | -15% | -6% | -14%
CCSc1ccc(C(=O)NCC(=O)O)cc1 | -5% | -1% | -3% | -7% | -7%
CCCCCN(CCCCC)C(=O)[C@H](CCC(=O)O)NC(=O)[C@H](Cc1ccc(OP(=O)(O)O)cc1)NC(C)=O | -3% | ? | / | / | /
COc1ccc2nc(SCC(=O)Nc3ccc4c(c3)OCCO4)[nH]c2c1 | -2% | -2% | ? | 3% | -28%
Cc1sc2ccc3sccc3c2[n+]1C | -2% | 0% | 25µM* | ? | -24%
